Source: PMC7862700, “An all-to-all approach to the identification of sequence-specific readers for epigenetic DNA modifications on cytosine”

Key:
Assay in all cases: DAPPL (digital affinity profiling via proximity ligation, sequencing); 10 mM Tris-HCl pH 7.5, 50 mM NaCl, 1 mM DTT, 4% glycerol, room temperature, 30 min; GST-TFs on glutathione beads, 16-mer random dsDNA library, 0.1% formaldehyde crosslink after washing; high values mean tight binding
[1] = target: T1, FLI1 (Homo sapiens, UniProt Q01543 1-452); conditions: protein: recombinant; tags: N-terminal GST; dsDNA, one strand shown
T1 sequence: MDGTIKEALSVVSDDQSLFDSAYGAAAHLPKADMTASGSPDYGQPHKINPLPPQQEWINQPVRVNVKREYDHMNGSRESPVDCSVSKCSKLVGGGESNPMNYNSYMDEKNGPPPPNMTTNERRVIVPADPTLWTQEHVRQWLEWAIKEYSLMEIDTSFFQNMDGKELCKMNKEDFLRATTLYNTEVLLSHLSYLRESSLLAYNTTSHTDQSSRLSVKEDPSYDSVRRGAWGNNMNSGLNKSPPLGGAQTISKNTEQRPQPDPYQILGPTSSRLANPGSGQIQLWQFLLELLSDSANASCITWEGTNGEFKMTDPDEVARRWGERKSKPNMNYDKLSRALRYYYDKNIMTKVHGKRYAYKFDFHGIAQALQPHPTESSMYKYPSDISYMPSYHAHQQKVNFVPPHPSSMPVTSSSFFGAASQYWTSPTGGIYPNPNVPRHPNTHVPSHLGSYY
In short: (§1)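 Human transcription factors carrying a GST fusion were produced in yeast, bound to glutathione beads, tagged with DNA barcodes and pooled together with a tag-only sample. Each pool was held with 200 nmole of a random double-stranded 16-mer DNA library in Tris/NaCl/DTT/glycerol buffer for 30 min at room temperature, then washed, crosslinked in 0.1% formaldehyde, proximity-ligated with BsaI/T4 ligase (1 h, 37 °C), PCR-amplified and sequenced on an Illumina NextSeq500. Binding signal is the read frequency of each hexamer for a given factor divided by its frequency in the tag-only sample.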

[2] = target: T2, ELK1 (Homo sapiens, UniProt P19419 1-428); conditions: protein: recombinant; tags: N-terminal GST; dsDNA, one strand shown
T2 sequence: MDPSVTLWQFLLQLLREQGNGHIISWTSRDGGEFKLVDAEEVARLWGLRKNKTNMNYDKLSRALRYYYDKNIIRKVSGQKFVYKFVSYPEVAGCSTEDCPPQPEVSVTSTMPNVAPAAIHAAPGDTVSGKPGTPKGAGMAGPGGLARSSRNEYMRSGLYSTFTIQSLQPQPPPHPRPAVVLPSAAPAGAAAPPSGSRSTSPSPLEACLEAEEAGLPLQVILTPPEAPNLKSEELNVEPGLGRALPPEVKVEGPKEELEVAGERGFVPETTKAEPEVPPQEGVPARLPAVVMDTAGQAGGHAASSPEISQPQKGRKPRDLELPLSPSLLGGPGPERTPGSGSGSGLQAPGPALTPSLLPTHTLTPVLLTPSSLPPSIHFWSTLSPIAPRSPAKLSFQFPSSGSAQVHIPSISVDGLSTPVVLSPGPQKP
In short: as §1

[3] = target: T3, GABPA (Homo sapiens, UniProt Q06546 1-454); conditions: protein: recombinant; tags: N-terminal GST; dsDNA, one strand shown
T3 sequence: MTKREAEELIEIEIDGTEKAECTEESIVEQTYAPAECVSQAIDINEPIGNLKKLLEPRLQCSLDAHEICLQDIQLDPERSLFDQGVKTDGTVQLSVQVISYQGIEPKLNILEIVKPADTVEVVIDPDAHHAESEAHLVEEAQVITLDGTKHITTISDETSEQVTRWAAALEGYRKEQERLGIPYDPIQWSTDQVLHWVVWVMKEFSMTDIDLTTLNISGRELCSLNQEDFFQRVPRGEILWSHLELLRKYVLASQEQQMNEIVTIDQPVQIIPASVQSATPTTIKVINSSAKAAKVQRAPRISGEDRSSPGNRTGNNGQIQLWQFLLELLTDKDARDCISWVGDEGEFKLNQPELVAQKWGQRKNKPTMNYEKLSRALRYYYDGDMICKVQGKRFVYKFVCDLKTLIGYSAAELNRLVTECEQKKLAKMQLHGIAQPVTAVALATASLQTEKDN
In short: as §1

[4] = target: T4, ERG (Homo sapiens, UniProt P11308 1-479); conditions: protein: recombinant; tags: N-terminal GST; dsDNA, one strand shown
T4 sequence: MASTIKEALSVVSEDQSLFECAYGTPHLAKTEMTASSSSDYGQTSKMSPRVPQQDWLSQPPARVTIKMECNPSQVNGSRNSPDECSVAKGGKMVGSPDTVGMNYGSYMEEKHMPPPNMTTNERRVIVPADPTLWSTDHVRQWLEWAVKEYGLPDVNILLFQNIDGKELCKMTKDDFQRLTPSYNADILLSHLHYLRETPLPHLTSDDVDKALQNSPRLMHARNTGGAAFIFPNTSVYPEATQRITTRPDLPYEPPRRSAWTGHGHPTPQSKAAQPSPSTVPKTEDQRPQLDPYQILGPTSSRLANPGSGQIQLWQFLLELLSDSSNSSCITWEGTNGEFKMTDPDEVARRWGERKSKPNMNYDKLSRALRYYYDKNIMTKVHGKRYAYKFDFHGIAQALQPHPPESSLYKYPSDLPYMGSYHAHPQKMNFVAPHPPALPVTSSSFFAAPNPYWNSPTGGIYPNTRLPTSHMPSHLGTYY
In short: as §1

[5] = target: ELF1 (Homo sapiens, UniProt P32519 1-619); conditions: protein: recombinant; tags: N-terminal GST; dsDNA, one strand shown
In short: as §1

[6] = target: T5, EHF (Homo sapiens, UniProt Q9NZC4 1-300); conditions: protein: recombinant; tags: N-terminal GST; dsDNA, one strand shown
T5 sequence: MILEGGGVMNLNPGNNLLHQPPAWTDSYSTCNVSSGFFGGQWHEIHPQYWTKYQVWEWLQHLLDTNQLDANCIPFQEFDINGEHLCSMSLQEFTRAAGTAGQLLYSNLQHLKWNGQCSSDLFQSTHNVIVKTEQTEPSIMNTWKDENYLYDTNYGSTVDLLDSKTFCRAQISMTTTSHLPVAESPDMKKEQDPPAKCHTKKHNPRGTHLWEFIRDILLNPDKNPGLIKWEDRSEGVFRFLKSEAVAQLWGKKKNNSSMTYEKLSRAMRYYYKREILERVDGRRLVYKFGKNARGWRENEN
In short: as §1

[7] = target: SPI1 (Homo sapiens, UniProt P17947 1-270); conditions: protein: recombinant; tags: N-terminal GST; dsDNA, one strand shown
In short: as §1

[8] = target: SPIB (Homo sapiens, UniProt Q01892 1-262); conditions: protein: recombinant; tags: N-terminal GST; dsDNA, one strand shown
In short: as §1

[9] = target: T6, ELK3 (Homo sapiens, UniProt P41970 1-407); conditions: protein: recombinant; tags: N-terminal GST; dsDNA, one strand shown
T6 sequence: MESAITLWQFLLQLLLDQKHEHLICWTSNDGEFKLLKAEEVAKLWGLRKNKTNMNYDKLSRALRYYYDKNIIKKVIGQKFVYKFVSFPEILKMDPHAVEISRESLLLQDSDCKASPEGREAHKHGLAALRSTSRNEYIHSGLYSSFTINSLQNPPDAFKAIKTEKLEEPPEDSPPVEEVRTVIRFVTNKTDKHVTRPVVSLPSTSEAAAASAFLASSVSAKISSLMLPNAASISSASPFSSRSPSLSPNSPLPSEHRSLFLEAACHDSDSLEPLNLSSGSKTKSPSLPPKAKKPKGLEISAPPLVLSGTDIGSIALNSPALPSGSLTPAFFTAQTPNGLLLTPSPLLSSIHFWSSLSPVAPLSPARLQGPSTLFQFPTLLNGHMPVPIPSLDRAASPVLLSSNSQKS
In short: as §1

[10] = target: T7, FEV (Homo sapiens, UniProt Q99581 1-238); conditions: protein: recombinant; tags: N-terminal GST; dsDNA, one strand shown
T7 sequence: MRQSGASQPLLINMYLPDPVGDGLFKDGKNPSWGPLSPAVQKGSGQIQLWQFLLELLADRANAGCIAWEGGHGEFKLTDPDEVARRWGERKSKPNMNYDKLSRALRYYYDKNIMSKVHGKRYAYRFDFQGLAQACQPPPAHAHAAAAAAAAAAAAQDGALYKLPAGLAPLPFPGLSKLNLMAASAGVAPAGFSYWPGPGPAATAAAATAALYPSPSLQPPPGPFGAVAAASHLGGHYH
In short: as §1

[11] = target: ETV5 (Homo sapiens, UniProt P41161 1-510); conditions: protein: recombinant; tags: N-terminal GST; dsDNA, one strand shown
In short: as §1

[12] = target: HSF1 (Homo sapiens, UniProt Q00613 1-529); conditions: protein: recombinant; tags: N-terminal GST; chain copies: 3; dsDNA, one strand shown
In short: as §1

[13] = target: T8, SPIC (Homo sapiens, UniProt Q8N5J4 1-248); conditions: protein: recombinant; tags: N-terminal GST; dsDNA, one strand shown
T8 sequence: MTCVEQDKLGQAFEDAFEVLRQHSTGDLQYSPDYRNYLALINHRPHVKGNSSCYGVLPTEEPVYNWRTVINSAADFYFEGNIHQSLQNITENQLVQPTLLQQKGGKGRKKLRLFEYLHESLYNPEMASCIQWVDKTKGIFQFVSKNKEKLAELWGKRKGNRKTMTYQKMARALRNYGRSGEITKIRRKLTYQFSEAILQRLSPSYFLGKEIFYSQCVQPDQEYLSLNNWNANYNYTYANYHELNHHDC
In short: as §1

[14] = target: ELF4 (Homo sapiens, UniProt Q99607 1-663); conditions: protein: recombinant; tags: N-terminal GST; dsDNA, one strand shown
In short: as §1

[15] = target: T9, ELK4 (Homo sapiens, UniProt P28324-2 1-405); conditions: protein: recombinant; tags: N-terminal GST; dsDNA, one strand shown
T9 sequence: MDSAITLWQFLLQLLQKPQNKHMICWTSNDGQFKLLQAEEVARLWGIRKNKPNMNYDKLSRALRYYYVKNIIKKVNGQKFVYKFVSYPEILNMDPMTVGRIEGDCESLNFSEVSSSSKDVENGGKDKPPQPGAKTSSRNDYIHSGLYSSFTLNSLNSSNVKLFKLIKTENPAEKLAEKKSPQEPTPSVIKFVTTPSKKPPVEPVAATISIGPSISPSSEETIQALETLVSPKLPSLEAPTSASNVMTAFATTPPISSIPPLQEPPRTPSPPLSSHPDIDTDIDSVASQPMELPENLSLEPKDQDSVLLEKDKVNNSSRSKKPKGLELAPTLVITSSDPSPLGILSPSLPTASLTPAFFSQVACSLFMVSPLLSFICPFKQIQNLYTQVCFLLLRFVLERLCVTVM
In short: as §1

[16] = target: T10, ETV2 (Homo sapiens, UniProt O00321 1-342); conditions: protein: recombinant; tags: N-terminal GST; dsDNA, one strand shown
T10 sequence: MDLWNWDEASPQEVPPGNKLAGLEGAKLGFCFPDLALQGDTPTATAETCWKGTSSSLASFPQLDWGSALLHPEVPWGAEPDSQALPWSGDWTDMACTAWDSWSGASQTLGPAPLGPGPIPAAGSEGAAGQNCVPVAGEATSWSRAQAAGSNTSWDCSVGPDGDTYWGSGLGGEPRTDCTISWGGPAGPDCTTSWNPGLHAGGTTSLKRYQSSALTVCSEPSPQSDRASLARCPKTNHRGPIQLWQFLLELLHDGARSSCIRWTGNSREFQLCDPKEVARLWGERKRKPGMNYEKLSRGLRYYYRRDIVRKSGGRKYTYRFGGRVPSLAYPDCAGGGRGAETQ
In short: as §1

[17] = target: T11, ELF3 (Homo sapiens, UniProt P78545 1-371); conditions: protein: recombinant; tags: N-terminal GST; dsDNA, one strand shown
T11 sequence: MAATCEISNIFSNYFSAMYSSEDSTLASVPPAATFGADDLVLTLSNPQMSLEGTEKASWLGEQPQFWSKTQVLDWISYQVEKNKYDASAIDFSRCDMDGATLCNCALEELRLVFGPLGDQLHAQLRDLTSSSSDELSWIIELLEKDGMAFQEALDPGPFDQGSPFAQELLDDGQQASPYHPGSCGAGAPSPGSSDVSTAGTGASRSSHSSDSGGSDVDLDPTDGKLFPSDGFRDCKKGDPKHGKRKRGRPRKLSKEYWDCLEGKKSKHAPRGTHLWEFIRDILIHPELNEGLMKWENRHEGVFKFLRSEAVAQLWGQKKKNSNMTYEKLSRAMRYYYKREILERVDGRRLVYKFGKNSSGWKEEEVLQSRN
In short: as §1

[18] = target: CRX (Homo sapiens, UniProt O43186 1-299); conditions: protein: recombinant; tags: N-terminal GST; dsDNA, one strand shown
In short: as §1

[19] = target: ETV1 (Homo sapiens, UniProt P50549 1-477); conditions: protein: recombinant; tags: N-terminal GST; dsDNA, one strand shown
In short: as §1

Chain of CRX (O43186 whole entry): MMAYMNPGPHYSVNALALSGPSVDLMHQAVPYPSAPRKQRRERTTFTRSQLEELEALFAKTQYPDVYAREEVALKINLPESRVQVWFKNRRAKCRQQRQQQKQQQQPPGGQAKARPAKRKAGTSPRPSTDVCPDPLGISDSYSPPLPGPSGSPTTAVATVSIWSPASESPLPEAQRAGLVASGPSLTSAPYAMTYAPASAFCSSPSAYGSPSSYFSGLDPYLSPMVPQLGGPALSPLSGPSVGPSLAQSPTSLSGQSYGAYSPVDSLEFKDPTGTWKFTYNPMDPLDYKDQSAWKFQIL
Chain of ELF1 (P32519 whole entry): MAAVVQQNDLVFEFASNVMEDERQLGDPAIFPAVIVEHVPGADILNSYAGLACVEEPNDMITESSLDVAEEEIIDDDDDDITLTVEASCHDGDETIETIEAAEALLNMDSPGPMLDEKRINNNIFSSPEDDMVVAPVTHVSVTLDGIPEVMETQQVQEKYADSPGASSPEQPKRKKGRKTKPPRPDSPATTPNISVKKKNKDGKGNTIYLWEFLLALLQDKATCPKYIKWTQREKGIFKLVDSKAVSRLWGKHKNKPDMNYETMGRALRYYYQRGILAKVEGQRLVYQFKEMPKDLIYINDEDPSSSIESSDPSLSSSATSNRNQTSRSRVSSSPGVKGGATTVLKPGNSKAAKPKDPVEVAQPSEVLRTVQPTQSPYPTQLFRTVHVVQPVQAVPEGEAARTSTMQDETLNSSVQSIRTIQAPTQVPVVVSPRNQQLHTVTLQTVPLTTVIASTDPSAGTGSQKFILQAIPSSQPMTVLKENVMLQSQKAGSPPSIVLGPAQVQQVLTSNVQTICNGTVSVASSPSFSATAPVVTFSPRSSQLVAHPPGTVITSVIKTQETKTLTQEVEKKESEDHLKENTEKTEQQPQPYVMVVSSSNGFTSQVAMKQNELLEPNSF
Chain of ETV5 (P41161 whole entry): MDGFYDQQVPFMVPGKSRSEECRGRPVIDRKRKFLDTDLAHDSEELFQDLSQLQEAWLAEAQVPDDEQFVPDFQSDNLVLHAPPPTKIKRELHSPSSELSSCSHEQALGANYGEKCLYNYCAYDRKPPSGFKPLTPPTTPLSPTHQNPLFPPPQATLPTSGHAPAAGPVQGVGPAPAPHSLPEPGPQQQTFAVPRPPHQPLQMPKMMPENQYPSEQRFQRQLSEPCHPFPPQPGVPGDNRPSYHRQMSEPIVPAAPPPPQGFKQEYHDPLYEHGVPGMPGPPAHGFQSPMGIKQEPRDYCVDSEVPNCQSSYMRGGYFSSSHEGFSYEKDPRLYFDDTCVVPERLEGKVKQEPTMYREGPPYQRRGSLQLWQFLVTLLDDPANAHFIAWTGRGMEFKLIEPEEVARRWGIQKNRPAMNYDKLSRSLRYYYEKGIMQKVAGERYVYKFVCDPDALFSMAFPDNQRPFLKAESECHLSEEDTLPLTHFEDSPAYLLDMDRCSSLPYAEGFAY
Chain of HSF1 (Q00613 whole entry): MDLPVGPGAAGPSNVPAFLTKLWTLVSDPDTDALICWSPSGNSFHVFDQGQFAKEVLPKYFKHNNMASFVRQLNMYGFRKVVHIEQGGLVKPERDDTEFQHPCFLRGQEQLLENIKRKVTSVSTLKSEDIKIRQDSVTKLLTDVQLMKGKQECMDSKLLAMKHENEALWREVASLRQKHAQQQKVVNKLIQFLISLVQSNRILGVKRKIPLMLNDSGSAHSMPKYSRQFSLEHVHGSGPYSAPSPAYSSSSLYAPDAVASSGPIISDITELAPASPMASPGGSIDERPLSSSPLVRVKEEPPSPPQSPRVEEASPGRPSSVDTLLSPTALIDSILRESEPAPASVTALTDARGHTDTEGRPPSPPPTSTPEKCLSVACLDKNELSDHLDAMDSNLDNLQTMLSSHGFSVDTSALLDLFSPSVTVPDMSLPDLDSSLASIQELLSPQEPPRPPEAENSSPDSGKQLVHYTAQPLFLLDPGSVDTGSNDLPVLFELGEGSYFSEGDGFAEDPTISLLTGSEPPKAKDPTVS
Chain of SPIB (Q01892 whole entry): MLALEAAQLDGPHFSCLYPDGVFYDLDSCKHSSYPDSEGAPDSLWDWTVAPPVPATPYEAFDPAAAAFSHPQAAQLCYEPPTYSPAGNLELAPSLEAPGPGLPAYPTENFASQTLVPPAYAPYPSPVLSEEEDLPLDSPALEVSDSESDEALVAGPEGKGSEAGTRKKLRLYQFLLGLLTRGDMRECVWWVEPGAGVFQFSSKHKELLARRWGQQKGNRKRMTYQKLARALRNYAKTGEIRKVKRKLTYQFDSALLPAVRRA
Chain of ELF4 (Q99607 whole entry): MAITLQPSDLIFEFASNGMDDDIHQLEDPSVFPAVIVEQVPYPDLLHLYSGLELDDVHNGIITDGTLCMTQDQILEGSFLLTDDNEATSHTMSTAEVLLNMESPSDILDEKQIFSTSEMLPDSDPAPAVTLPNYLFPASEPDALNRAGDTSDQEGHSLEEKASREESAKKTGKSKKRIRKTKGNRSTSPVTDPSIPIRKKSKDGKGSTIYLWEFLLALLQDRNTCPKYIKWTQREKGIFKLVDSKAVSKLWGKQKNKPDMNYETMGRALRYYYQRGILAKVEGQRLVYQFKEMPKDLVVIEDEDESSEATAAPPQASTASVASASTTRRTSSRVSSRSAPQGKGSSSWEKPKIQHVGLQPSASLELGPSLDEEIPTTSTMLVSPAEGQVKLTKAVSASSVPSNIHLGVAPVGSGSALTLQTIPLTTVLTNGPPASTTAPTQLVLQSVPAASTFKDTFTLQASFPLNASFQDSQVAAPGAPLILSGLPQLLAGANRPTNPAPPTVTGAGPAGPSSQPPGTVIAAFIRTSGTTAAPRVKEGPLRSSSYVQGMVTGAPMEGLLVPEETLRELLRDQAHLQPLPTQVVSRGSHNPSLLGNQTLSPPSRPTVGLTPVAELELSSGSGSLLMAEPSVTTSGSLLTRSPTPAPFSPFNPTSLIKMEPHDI
Chain of ETV1 (P50549 whole entry): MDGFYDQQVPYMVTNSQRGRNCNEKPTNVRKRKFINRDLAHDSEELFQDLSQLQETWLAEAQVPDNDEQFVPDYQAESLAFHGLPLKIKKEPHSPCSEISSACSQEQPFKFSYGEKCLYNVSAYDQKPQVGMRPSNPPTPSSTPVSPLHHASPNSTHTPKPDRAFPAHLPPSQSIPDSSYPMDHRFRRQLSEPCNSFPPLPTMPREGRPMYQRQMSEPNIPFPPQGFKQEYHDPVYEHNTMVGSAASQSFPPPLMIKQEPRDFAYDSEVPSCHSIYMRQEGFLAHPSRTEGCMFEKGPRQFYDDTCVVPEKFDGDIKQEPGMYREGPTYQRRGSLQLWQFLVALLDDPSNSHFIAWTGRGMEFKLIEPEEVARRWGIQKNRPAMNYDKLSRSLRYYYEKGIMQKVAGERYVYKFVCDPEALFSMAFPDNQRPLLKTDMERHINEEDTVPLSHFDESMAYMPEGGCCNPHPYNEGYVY

For TTCGTC, the binding signal [1] was 1.36 fold enrichment (6-mer frequency, TF over GST control), the binding signal [2] was 1.33 fold enrichment (6-mer frequency, TF over GST control) and the binding signal [3] was 1.33 fold enrichment (6-mer frequency, TF over GST control). The binding signal [4] was 1.23 fold enrichment (6-mer frequency, TF over GST control), the binding signal [5] was 1.32 fold enrichment (6-mer frequency, TF over GST control) and the binding signal [6] was 1.27 fold enrichment (6-mer frequency, TF over GST control). For the same sequence, the binding signal [7] was 1.29 fold enrichment (6-mer frequency, TF over GST control), the binding signal [8] was 1.27 fold enrichment (6-mer frequency, TF over GST control) and the binding signal [9] was 1.22 fold enrichment (6-mer frequency, TF over GST control). The binding signal [10] was 1.21 fold enrichment (6-mer frequency, TF over GST control), the binding signal [11] was 1.33 fold enrichment (6-mer frequency, TF over GST control) and the binding signal [12] was 1.25 fold enrichment (6-mer frequency, TF over GST control). For the same sequence, the binding signal [13] was 1.23 fold enrichment (6-mer frequency, TF over GST control), the binding signal [14] was 1.29 fold enrichment (6-mer frequency, TF over GST control) and the binding signal [15] was 1.41 fold enrichment (6-mer frequency, TF over GST control). For the same sequence, the binding signal [16] was 1.33 fold enrichment (6-mer frequency, TF over GST control), the binding signal [17] was 1.39 fold enrichment (6-mer frequency, TF over GST control) and the binding signal [18] was 1.09 fold enrichment (6-mer frequency, TF over GST control). For the same sequence, the binding signal [19] was 1.26 fold enrichment (6-mer frequency, TF over GST control).
